In PubChem BioAssay AID1508600 (Functional Genomics Laboratory (NCATS/FGL), 2020) one finds z-score data, which are given here for 108 sequences.

The whole screen tested about 53,000 sequences, of which about 3,700 (7%) were called active. This excerpt belongs to a sample that is enriched for actives. Unmarked numbers belong to inactive results.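 How the source made its calls: active means gene knockdowns whose robust z-score for IL-1 alpha signal is at least 2 or at most -2, so actives lie on both sides; inactive means the rest.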

This assay in a line: Components of the Cytosolic LPS Sensing Pathway: Gene Identification via Genome-wide siRNA Screen.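 Further: robust z of the log signal after scaling to non-targeting control siRNA wells of the plate.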 Particulars: RAW264.7 macrophages, IL-1a HTRF, actives lie on both sides, screened at 100 nM (by protocol), cells primed 5 h with Pam3CSK4 first. The essentials: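 IL-1a HTRF of supernatants after 24 hour LipidA transfection of Pam3CSK4-primed (5 hours) RAW264.7 cells, 48h post-siRNA transfection (100 nM). Scores: percent of plate negative-control median, then log-based robust z-score.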
Take CCGUUAGGUUUUUAUCCAATT against Ube2b: the z-score was 0.193. With GGAUAAGACCAUCAGAUUATT against Wdr31 the figure was 1.18; with “CCUCAUUUCAACCAUUCACTT against Lyzl6”, -2.36 (active). As for CCCUAAUAGGUCAAUAAAGTT against Vmn1r71, the z-score is -0.0066. In the case of GGACCUGUGUGUUCUUUGATT against Amhr2, the z-score was -0.505. With GCUUAGUUUAUGAGAAUGCTT against Ptprh, the z-score is -0.791. Consider GGAAGCACGUUGGAAGGAUTT against Olfr845, for which the z-score was 0.461.

Consider GGUGGAGUUUCUCAAAAGCTT against Kcnc3, for which the z-score was 0.0264.

With GGAAUAGGGAGGUAACCAGTT against Olfr1394, the z-score is 0.0525. Consider GGAUUUUGGCCAAAUUGGUTT against Slc25a30, for which the z-score is -2.08 (active).

For CCUCAUGUUAAUCUGGAGATT against Gabre, the z-score was 0.0167.

GGGCCAAGAGCUUCUUUGATT against Ahr: the z-score was -1.46. The result for GGAUUCAUCAUCUACCCGGTT against C1ql4 reads -1.08; that for GGAGAUUUAAACAGCUAGGTT against Gmip, -0.418; that for GGUCUUUGAUCUACGAAUGTT against Rhobtb2, 0.825. Regarding “GCAGGACAACCAGCUGGUATT against Tmem107”, the z-score is 3.43 (active). As to GCCAUACUUCCCUACAAAATT against Kctd19, the z-score is 0.233. For the sequence GGAAAACCAGAAAGAAUUUTT against Crnkl1, the z-score is -0.334. GGUACUUUUAUCUUAGCUATT against Paral1: the z-score was 0.0889.

Turning to CCUAACCACUACCUUAUACTT against H2-DMa, the z-score was 2.43 (active). Regarding GGCGUGAAAAUAGGAGAAUTT against Extl2, the z-score is -1.77. The result for GCUUUAUGGGAGACAAAGGTT against 1700022I11Rik reads 2.53 (active); that for CCUGGCAUAAGUGGUUUUATT against Zfp82, 1.13. For the sequence GGUGAUUGUUAGAGUUAAATT against Syt4, the z-score was 0.934.

Take CCCACUGGUGUACGUGAUCTT against Bdkrb2: the z-score is 2.21 (active). On to CCUUAAUAAAUCUAGUGGCTT against Stmn3, for which the z-score was -0.567. Regarding GGAGAAGCAAAACUUUUAATT against Snrpa1, the z-score was -2.87 (active). Consider CGAGCUCAGGUGAGAAAUUTT against Pfpl, for which the z-score is 0.924. For GGAAGAAAAGGCUUCUCUUTT against Ube3c, the z-score was -0.00788. For the sequence GGCAAGUCUGUGUGCAGAUTT against Olfr267, the z-score was 0.579. Regarding UAUUCUAUCCGAACACCUUTT against Gm4884, the z-score was 2.19 (active). Regarding GGCUCAAGACUUAAAUUCATT against Olfr1100, the z-score was 0.437. With GGUGCUAUUUACCAAACUCTT against Btg2 the figure was 1.82; with UGGCUGAUAUGAAGGUCUGTT against Krtap31-2, 0.154; with GGGCAUCAAGUGUAAAAAATT against Med7, -0.384. For the sequence GGACUCAAAUGUGAUGCAUTT against Prkcq, the z-score is -0.718.

Turning to GGAGAAAGCAGAAAUUGAATT against Mfap1a, the z-score is -1.31. With CCAAACAGGCUUUUUUCCUTT against Snx31, the z-score is -0.712. In the case of CGUGCCUGCUCAAUUAAUUTT against 1700067P10Rik, the z-score was 2.46 (active). For GCAGUACGCUGCAUUUAAATT against Mtrf1l, the z-score was 0.551. With GGUGCUUUUUUUGGAUCAATT against Olfr507, the z-score is -1.05. With GCUUGGAUUGAGCUUUACATT against Pid1 the figure was 3.53 (active); with GGCUACAAGUGGGAAUUCATT against Cmtm2b, 1.61; with GGAUGCUCUCUUAAAUGGATT against Gbp6, 0.327.

For the sequence GGAGAUGAGGUGAAGUGGATT against Acsm4, the z-score was -0.213. In the case of GCGAAGAGUGAUUGAUCCATT against Myh1, the z-score is -0.773.

For GCUAAGUCGGAUGAUAGAATT against Ttc16, the z-score was -0.742.

For GGGAAAGCCAUCCUUCACUTT against Erich5, the z-score is 0.288. With GACAUUUGUAUGCAGUCAUTT against Vmn1r193 the figure was -2.65 (active); with GGUGAACUUGUGUCUCACUTT against Tango2, 0.0582; with GGCUUUGUGGACUUAAUUATT against Cyb5r2, -1. The result for GGUAGUGCCAUAAUUUCUGTT against Nipal2 reads -0.782; that for GGUGAAAACAAUGACUUUGTT against Zbtb44, 0.256. Regarding GAUCAUCACAGAGGUCCAGTT against Fabp6, the z-score was 0.308.

For GCUAGUCUACCCAAGUGACTT against Dennd6b, the z-score was 4.35 (active). As to GCCUAUCUUGUCACCACUGTT against Tagln2, the z-score is -0.276. As to GGGCCACUUUCCAAUUCAATT against Tectb, the z-score is 0.817. On to GCGACUUUAGCUAAACAUGTT against Kcns2, for which the z-score was 1.79.

In the case of GGAGGAGGAGCUGAAGAAATT against Atp12a, the z-score was -0.679. The result for GGAACCAACCAGGAGAAAUTT against Ms4a4d reads -2.58 (active). Take CCUAAUUUCCUAGAUCUUCTT against Rtp1: the z-score was -0.439. For the sequence GGUCGAUUUGUCCUUGUGCTT against Rassf7, the z-score is -2.04 (active). Turning to CCAAGAUUCGGUUUUGCUUTT against Trerf1, the z-score is -0.33. With CGUGGACAUCGAUAUCACCTT against Slc26a8, the z-score is -0.737.

In the case of GGAAAGGAGAAGAGAAAUGTT against Scyl1, the z-score is 1.18.

Turning to “CGAAGAGAGCUGCAUUAAATT against BC049715”, the z-score was -1.37.

For GGUAACCAUGAUGAUGACATT against Tmem38b, the z-score was -2.05 (active). For GGAACAGGAAUAUGAAAGATT against Olfr836, the z-score is -0.903. On to GCUACUAUUGUGUUCUGAATT against Drd1, for which the z-score was 2.24 (active).

As for CCUCUGUUAUGGUAAUUCUTT against Olfr1323, the z-score was -0.371. For the sequence GGCAUGAUCAGCACAUCACTT against Rpap1, the z-score is 0.578. Regarding GGCUUUGAACACCAGUGAATT against Rpp21, the z-score was -0.453. Regarding CCAAUUGGGCCACACGUAATT against Tial1, the z-score was 1.15. With GGGUUGUUUGCUGGUUUGUTT against Tmbim4 the figure was 0.885; with GGAGCGUAGAUAACUUAUCTT against Itprid2, -0.0474. For GCCGAGCAGAUGUACAGAATT against Zfp39, the z-score was 2.93 (active). GGGCACCACAGAAAGGAAUTT against Olfr376: the z-score is -0.525. Turning to GGACCAUGUGAUAAUAUCGTT against Als2, the z-score is -0.599. CGAUGAUCGGCUCAACAAGTT against Rplp2: the z-score is -0.401.

Turning to GGUUCAUAAUGCCUUCAAGTT against Olfr1449, the z-score is 0.719.

As to GGAUGCAUGGCUCAAUAUUTT against Olfr1164, the z-score was 2.01 (active).

Turning to CCCUUUCCUAUGCAUUUGCTT against Olfr851, the z-score is 0.97. Regarding GCUAUUCUGAUGCGUGGAGTT against Coq2, the z-score is -1.24. GGACCUGAAACACGCCAAUTT against Cdk18: the z-score is -0.35. In the case of GGUUGUAGGAGAGGAAGCCTT against Apobr, the z-score is -0.572. The result for GCCAGGAAUGCUAUUCUCGTT against Lrg1 reads -2.26 (active); that for GGAAUUGAAACCUGAUGUUTT against Srfbp1, 0.239; that for GGUCUGGUGGAGUUGAGAATT against Ccdc80, -0.617.

For GCCUCGAGAUAUUCUUUGUTT against Snrnp200, the z-score was -2.07 (active). Regarding GGUGCUGGCAACCUUUUGUTT against Masp1, the z-score is 0.16. As to GGAAAUAUCCAAGAAUCCCTT against Bbs4, the z-score is -0.0724. With GGAAAAAUGGGAGUUUGAATT against Ccdc83, the z-score is -0.291. On to “CGGUGAAAGACUUCAGUAUTT against Ppfibp1”, for which the z-score was 0.578. With GGUUGUUUCCAGUAUUCUGTT against Apc2, the z-score is 1.18. In the case of CCGUUUUCGCUUUGAGAAATT against Smarcad1, the z-score is 4.47 (active). For the sequence GGACAGCUUCCGAAACUAUTT against Miox, the z-score was 0.349. For the sequence GCGUGGAGAACCGUUAAUCTT against Shroom3, the z-score was 0.845. The result for CCUCGAGAGACUUUCAUGGTT against F2 reads -0.475; that for GGGCCUGAUUUGUCCUCACTT against Sytl1, -1.57. Turning to GGUCUUGGAGUUGCUAAUUTT against Med4, the z-score is 2.63 (active). GGAGUUGUGAAUUUCUCGUTT against Sri: the z-score is -0.198. As to GGCUGAAAUAAAACAAGAATT against Use1, the z-score was -0.778. In the case of GCCUAUUUCCGUGAACCCGTT against Mgmt, the z-score is -1.04. Consider CCACCUGAAUCAUUACUCATT against Rdh19, for which the z-score was -3.29 (active).

Take CCUUUAAAGGGCAUAUUCATT against Clip1: the z-score was 1.46. With GGCCAGACAUGUUGAAGAATT against Ssna1 the figure was -2.42 (active); with GGAGAUACCGGGAAUCCAATT against Rpl19, 0.146.

As for CCGACAUUUUCGUCACCAGTT against Gabra1, the z-score was -1.
